According to ChEMBL document CHEMBL1157539, “Thousands of chemical starting points for antimalarial lead identification” (Nature, 2010):

Assays:
Format in all cases: functional
[1] = test system: Plasmodium falciparum; experiment: GSK_TCMDC: Inhibition of Plasmodium falciparum 3D7 in whole red blood cells, using parasite LDH activity as an index of growth. Test compounds present at 2uM
[2] = test system: Plasmodium falciparum; experiment: GSK_TCMDC: Inhibition of Plasmodium falciparum Dd2 in whole red blood cells, using parasite LDH activity as an index of growth. Test compounds present at 2uM
[3] = test system: HepG2; experiment: GSK_TCMDC: Percent inhibition of human HepG2 cell line. Test compounds present at 10uM.

Row | SMILES | Inhibition [1] | Inhibition [2] | Inhibition [3]
1 | Br.COc1cc(CCCON2C(=N)N=C(N)NC2(C)C)cc(OC)c1OC | 98% | 94% | 68%
2 | Cl.NC(=O)c1cccc(Nc2nccc(Nc3ccc(Oc4cccc(Cl)c4)c(Cl)c3)n2)c1 | 93% | 12% | 0%
3 | Cc1noc(C)c1-c1cccc(CNCc2ccc(-c3ccc(-c4nc5cc(F)ccc5[nH]4)s3)cc2)c1.O=C(O)C(F)(F)F | 100% | 93% | 45%
4 | CCc1cn(C)c2c(N3CCCC3=O)cc(C(=O)N[C@@H](Cc3ccccc3)[C@H](O)CNC(C)(C)c3cccc(OC)c3)cc12 | 95% | 99% | 9%
5 | COc1ccc(OC)c(-c2ccc(=O)n(CC(=O)Nc3cccc4ccccc34)n2)c1 | 100% | 95% | 0%
6 | CC(C)(C)NS(=O)(=O)c1cc(C(=O)N2CCC(CCN3CCC(C(=O)c4ccc(F)cc4)CC3)(c3cccc(F)c3)CC2)c(Cl)cc1F | 99% | 99% | 0%
7 | CN1CCC(c2ccc(NC(=O)c3ccc(-c4cccc(C(F)(F)F)c4)o3)cc2)CC1 | 86% | 23% | 23%
8 | Br.CC1(C)NC(N)=NC(=N)N1OCCCSc1ccccc1 | 93% | 94% | 69%
9 | Cn1ccnc1-c1nc2ccccn2c1NCC(=O)Nc1ccccc1N1CCCCC1 | 85% | 57% | 16%
10 | O=C(c1ccccc1[N+](=O)[O-])N(Cc1ccccc1)c1ccccn1 | 91% | 0% | 0%
11 | NS(=O)(=O)CCc1cccc(Nc2nccc(-c3c(-c4cccc(NC(=O)c5c(F)cccc5F)c4)nn4ccccc34)n2)c1 | 98% | 97% | 84%
12 | O=c1cc(NCCC(CNCc2ccoc2)NCc2cc(Br)cc(Br)c2)[nH]c2ccccc12 (centres undefined) | 92% | 28% | 0%
13 | COc1ccc2nccc(NC(=O)C3(O)CCC(NCc4ncc5c(c4Cl)OCCO5)CC3)c2n1.Cl (centres undefined) | 83% | 59% | 21%
14 | Cc1ccc(O)c(-c2cc(C(=O)Nc3ccc(S(=O)(=O)N4CCCCC4)cc3)[nH]n2)c1 | 94% | 98% | 31%
15 | CN1CCN(c2ccnc3cc4c(cc23)N(C(=O)Nc2ccc(-c3ccncc3)c3ccccc23)CC4)CC1.Cl | 100% | 97% | 10%
16 | CSc1ccc(CN2CCC(NC(=O)c3ccc(-c4ccc(N(C)C)cc4)s3)CC2)cc1.O=C(O)C(F)(F)F | 86% | 26% | 30%
17 | CCOC(=O)c1ccc(NC(=O)Nc2cccc(-c3ccc(-c4nc5cccc(C)c5[nH]4)s3)c2)cc1 | 100% | 99% | 44%
18 | Cn1c(-c2ccccc2)cc2c3c(N)nc(N)nc3ccc21 | 100% | 30% | 27%
19 | ON=C1CCc2cc(-c3cc(-c4ccc(OC5CCNCC5)cc4)oc3-c3ccncc3)ccc21 | 100% | 99% | 34%
20 | Cc1cccc2nc(-c3ccc(-c4ccc(CNCc5cnn(-c6ccccc6)n5)cc4)cc3)[nH]c12.O=C(O)C(F)(F)F | 100% | 99% | 35%
21 | Cc1[nH]c2c(NCc3ccc(F)cc3)nccc2c1C | 83% | 0% | 63%
22 | CS(=O)(=O)Nc1ccc(-c2cnc3[nH]cc(-c4ccc(C(=O)O)cc4)c3c2)cc1 | 95% | 45% | 0%
23 | Cc1cccc2nc(-c3cccc(-c4ccc(NC(=O)NC5CC5c5ccccc5)cc4)c3)[nH]c12 (centres undefined) | 98% | 49% | 25%
24 | O=[N+]([O-])c1ccc(Nc2nc(N/N=C/c3cc(Cl)cc(Cl)c3O)nc(Nc3ccccc3)n2)cc1 | 100% | 72% | 29%
25 | CCN(CC)CCNC(=O)c1ccc(NC(=O)c2cc(-c3ccncc3)nc3ccccc23)cc1 | 97% | 2% | 1%
26 | COc1ccc(Nc2nccc(N3CCC(NC(=O)c4cccc(C#N)c4)C3)n2)cc1 (centres undefined) | 92% | 93% | 6%
27 | Cc1cc(Nc2nc(Nc3cccc(Cl)c3)nc3ccccc23)n[nH]1 | 100% | 95% | 9%
28 | CN(C)CCCOc1cccc(NC(=O)Nc2ccc(Cl)c(Cl)c2)c1.O=C(O)C(F)(F)F | 90% | 8% | 6%
